# Experimental data published in PubChem BioAssay.
# Unmarked numbers belong to inactive results. Some of the results follow. Activity calls are given as the source filed them. Unless noted, no stated cut-off is given here; in the data, active means inhibition above about 33%; inactive means the rest.
# What was measured:
# [1] = biological target: Photoreceptor-specific nuclear receptor (Homo sapiens) (UniProt Q9Y5X4); assay: retest of NR2E3-NCOR disrupting agonists – cell-based, luminescence, CHO-S two-hybrid, confirmation (AID 624378;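 active means average inhibition above a cutoff equal to the mean inhibition of all tested compounds plus one SD, cut at about 70% in these data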;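 further: 0% = DMSO in NR2E3 cells and 100% = DMSO in cells lacking NR2E3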); conditions: CHO-S mammalian two-hybrid NR2E3-NCOR, luciferase luminescence; at 3.98 µM; hits give high values
# Photoreceptor-specific nuclear receptor (Homo sapiens), sequence (Q9Y5X4 whole entry, looked up): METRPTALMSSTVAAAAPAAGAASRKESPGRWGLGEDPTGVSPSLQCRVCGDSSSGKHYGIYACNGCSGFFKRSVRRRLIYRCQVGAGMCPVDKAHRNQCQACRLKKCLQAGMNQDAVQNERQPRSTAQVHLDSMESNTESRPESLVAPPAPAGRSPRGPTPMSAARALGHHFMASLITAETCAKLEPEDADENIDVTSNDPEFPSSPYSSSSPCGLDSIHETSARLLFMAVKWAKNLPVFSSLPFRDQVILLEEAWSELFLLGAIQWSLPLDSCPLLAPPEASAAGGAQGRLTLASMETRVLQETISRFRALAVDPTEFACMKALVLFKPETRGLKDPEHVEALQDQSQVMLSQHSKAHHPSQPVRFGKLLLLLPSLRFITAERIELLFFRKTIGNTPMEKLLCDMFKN
# [2] = nonselective effects on VP16 transactivation – cell-based, luminescence, CHO-S, high throughput, counter-screen for NR2E3 agonist project, confirmation (AID 624379;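 active means mean inhibition above a cutoff equal to the average over all tested compounds plus one standard deviation, cut at about 70% in these data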;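 further: 0% = DMSO with VP16-transfected cells and 100% = DMSO with cells lacking VP16; higher means less reporter light so more repression of VP16 activity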); conditions: CHO-S GAL4-VP16 luciferase reporter, at 3.98 µM, hits give high values
# [3] = system: transactivating tegument protein VP16 (Human herpesvirus 1); assay: compounds suppressing VP16-driven luciferase signal – cell-based, luminescence, single concentration, counter-screen for SRC2 inhibitor project (AID 652007; in the data active means inhibition above about 36%); conditions: cell-based VP16 transactivation luciferase reporter, at 8.9 µM, hits give high values
# [4] = biological target: Nuclear receptor coactivator 2 (Homo sapiens) (UniProt Q15596); assay: inhibition of GAL4-SRC2 driven luciferase expression – cell-based, luminescence, HEK293, triplicate, confirmation (AID 652008;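 active means mean inhibition above 46.5%, the solvent-only control mean plus 3 SD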;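 further: 0% = DMSO-treated cells and 100% = Gossypol at 36 µM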); conditions: HEK293 GAL4-SRC2 luciferase reporter, at 8.9 µM, hits give high values
# Nuclear receptor coactivator 2 (Homo sapiens), sequence (Q15596 whole entry, looked up, the tested form may be a part): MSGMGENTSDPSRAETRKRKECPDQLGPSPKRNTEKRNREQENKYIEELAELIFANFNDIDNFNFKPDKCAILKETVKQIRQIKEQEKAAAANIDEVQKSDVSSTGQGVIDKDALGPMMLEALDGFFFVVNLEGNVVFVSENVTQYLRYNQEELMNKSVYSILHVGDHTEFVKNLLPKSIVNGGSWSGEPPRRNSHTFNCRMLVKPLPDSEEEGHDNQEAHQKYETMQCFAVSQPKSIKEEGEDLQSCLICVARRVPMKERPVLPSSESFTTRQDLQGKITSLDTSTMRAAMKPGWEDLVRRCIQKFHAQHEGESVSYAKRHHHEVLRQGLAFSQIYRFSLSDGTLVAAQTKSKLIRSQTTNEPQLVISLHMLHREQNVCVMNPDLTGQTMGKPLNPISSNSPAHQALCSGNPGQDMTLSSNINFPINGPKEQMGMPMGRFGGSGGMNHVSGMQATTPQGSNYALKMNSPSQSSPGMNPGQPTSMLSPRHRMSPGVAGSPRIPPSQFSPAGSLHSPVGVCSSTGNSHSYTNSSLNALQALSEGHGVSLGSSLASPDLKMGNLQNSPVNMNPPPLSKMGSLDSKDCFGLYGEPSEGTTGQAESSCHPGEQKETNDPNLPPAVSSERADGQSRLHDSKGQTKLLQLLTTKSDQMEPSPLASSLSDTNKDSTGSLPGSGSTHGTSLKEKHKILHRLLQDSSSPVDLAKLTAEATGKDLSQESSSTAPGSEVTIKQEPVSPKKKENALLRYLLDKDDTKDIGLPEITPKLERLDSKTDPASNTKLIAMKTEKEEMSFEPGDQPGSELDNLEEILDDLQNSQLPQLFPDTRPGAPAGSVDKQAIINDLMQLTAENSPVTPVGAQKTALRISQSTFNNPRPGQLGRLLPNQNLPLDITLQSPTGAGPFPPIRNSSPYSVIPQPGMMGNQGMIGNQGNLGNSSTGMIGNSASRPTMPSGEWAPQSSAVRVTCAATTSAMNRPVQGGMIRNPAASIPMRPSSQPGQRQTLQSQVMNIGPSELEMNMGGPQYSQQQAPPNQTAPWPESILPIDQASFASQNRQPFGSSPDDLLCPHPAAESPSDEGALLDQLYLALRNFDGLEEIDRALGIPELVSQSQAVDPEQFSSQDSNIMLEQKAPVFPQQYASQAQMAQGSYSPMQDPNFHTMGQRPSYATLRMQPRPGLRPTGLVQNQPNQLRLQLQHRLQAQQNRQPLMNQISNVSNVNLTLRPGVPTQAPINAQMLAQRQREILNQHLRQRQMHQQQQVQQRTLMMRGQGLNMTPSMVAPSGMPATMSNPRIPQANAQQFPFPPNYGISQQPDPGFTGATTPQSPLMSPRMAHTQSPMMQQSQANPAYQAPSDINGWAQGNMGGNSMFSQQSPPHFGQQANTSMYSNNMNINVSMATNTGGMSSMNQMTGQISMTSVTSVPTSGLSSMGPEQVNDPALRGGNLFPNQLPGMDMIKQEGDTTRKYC
# [5] = VP16-driven transactivation reporter suppression – cell-based, luminescence, HEK293, counter-screen for COUP-TFII antagonist project (AID 687007; in the data active means inhibition above about 13%); conditions: HEK293 Gal4-VP16 luciferase reporter, at 8.5 µM, hits give high values
# [6] = biological target: COUP transcription factor 2 (Homo sapiens) (UniProt P24468); assay: retest of COUP-TFII reporter suppressors – cell-based, luciferase reporter, HEK293, triplicate, confirmation (AID 687008;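 active means mean inhibition over three repeats above a set limit taken from the earlier primary screen, cut at about 38% in these data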;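 further: 100% = cells given the luciferase reporter alone without the COUP-TF2 vector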); conditions: HEK293 NGFI-A luciferase reporter, luminescence; at 8.5 µM; hits give high values
# COUP transcription factor 2 (Homo sapiens), sequence (P24468 whole entry, looked up): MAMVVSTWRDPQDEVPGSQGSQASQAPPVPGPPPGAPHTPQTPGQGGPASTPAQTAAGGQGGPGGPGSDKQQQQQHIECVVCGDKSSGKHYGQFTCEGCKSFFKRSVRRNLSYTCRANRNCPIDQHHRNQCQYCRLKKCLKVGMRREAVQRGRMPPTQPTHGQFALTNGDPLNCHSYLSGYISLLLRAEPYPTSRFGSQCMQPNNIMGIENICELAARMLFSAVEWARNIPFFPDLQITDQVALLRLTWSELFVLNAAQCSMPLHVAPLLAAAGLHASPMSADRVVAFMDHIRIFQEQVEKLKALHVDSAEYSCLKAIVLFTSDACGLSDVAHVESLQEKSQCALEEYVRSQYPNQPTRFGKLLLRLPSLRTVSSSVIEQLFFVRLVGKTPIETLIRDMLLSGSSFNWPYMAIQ
# [7] = StAR promoter reporter inhibitors, counter-screen for LRH-1 inverse agonist project, cell-based, luminescence, high throughput (AID 651611; in the data active means inhibition above about 28%); conditions: StAR promoter luciferase reporter counterscreen, at 3.6 µM, hits give high values
# [8] = biological target: Nuclear receptor subfamily 5 group A member 2 (Homo sapiens) (UniProt O00482); assay: NR5A2 activity suppression in reporter cells – cell-based, luminescence, confirmation (AID 651613; in the data active means inhibition above about 42%;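 further: HEK293T cells co-transfected with LRH-1 and StAR promoter luciferase reporter; 0% = vehicle wells and 100% = parental cells lacking receptor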); conditions: cell-based LRH-1 luciferase reporter, inverse agonism; at 3.6 µM; hits give high values
# Nuclear receptor subfamily 5 group A member 2 (Homo sapiens), sequence (O00482 whole entry, looked up): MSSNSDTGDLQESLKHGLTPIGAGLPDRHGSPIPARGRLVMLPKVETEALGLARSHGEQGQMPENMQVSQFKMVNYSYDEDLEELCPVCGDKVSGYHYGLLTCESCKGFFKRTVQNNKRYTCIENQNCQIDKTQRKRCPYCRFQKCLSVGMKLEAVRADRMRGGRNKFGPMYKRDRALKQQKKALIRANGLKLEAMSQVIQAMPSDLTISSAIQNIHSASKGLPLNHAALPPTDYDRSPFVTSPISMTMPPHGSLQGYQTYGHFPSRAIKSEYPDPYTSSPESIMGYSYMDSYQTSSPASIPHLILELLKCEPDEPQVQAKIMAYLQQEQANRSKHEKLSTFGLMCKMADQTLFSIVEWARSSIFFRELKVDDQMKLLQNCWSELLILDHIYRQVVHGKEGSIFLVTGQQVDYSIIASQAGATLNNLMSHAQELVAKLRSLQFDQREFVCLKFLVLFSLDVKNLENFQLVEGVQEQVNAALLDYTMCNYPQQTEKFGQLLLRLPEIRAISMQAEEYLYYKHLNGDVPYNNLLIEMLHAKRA
# [9] = biological target: Steroidogenic factor 1 (Homo sapiens) (UniProt Q13285); assay: inverse agonism at SF1 nuclear receptor – cell-based, luminescence, high throughput, counter-screen for LRH-1 inverse agonist project (AID 651614; in the data active means inhibition above about 44%;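 further: cells cotransfected with StAR promoter reporter and SF1 expression vector; 0% = vehicle on cells with receptor and 100% = vehicle on cells lacking receptor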); conditions: cell-based SF1 luciferase reporter, at 3.6 µM, hits give high values
# Steroidogenic factor 1 (Homo sapiens), sequence (Q13285 whole entry, looked up, the tested form may be a part): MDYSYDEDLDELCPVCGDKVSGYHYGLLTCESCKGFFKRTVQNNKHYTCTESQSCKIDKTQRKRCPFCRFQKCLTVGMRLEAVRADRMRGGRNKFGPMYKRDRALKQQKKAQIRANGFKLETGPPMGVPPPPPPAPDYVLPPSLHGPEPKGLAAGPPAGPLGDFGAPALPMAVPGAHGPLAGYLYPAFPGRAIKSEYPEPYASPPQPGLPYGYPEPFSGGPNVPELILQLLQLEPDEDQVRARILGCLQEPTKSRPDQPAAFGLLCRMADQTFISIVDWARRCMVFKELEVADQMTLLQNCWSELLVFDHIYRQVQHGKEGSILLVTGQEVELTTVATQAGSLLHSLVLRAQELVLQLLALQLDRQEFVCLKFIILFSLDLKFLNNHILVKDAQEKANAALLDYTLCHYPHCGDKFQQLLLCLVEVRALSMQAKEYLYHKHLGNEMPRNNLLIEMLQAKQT
# [10] = compounds suppressing VP16-driven luciferase signal – cell-based, luminescence, high throughput, counter-screen for LRH-1 inverse agonist project (AID 651615); conditions: Gal4-VP16 luciferase reporter cells, at 3.6 µM, hits give high values
smiles,measurement,setting,value
COc1ccc(-n2c(C)cc(C(=O)CSc3nnc(-c4cccs4)o3)c2C)cc1,inhibition,[1],61.9%
same,inhibition,[2],66.9%
same,inhibition,[3],20%
same,inhibition,[4],33.9%
same,inhibition,[5],0.72%
same,inhibition,[6],34.1%
CCCOc1ccccc1C1CC(=O)Nc2cc3c(cc21)OCO3 (stereo unspecified),inhibition,[1],28.9%
same,inhibition,[2],26.1%
CCC1(C)Cc2c(sc3[nH]c(=S)n(Cc4ccccc4)c(=O)c23)CO1 (stereo unspecified),inhibition,[1],70.9% (active)
same,inhibition,[2],34.4%
COc1ccccc1-n1nnnc1S(=O)(=O)Cc1ccc(Cl)cc1,inhibition,[1],10.2%
same,inhibition,[2],19%
same,inhibition,[7],41.7% (active)
same,inhibition,[8],51.6% (active)
same,inhibition,[9],40.4%
same,inhibition,[10],34.2% (active)
CCOC(=O)N1CCN(C(=O)c2ccc(S(=O)(=O)Nc3cccc(C(F)(F)F)c3)cc2)CC1,inhibition,[1],65.8%
same,inhibition,[2],47.3%
Cc1ccc(OCC(=O)c2cc(C)n(Cc3ccco3)c2C)c([N+](=O)[O-])n1,inhibition,[1],67.8%
same,inhibition,[2],52.5%
same,inhibition,[3],23.6%
same,inhibition,[4],37.4%
CCC(C)C(N=C1NS(=O)(=O)c2ccccc21)C(=O)N1CCC(C)CC1 (stereo unspecified),inhibition,[1],41%
same,inhibition,[2],-4.13%
Cc1cccc(NC(=O)CSc2nnc([C@@H]3CCCN3C(=O)OC(C)(C)C)o2)c1C,inhibition,[7],33.4% (active)
same,inhibition,[8],66.2% (active)
same,inhibition,[9],73.5% (active)
same,inhibition,[10],-39.9%
COc1ccc(OC)c(NC(=O)c2ccccc2NC(=O)c2ccco2)c1,inhibition,[7],12.6%
same,inhibition,[8],45.3% (active)
same,inhibition,[9],47.3% (active)
same,inhibition,[10],-1.48%
O=C(C(Cl)c1ccccc1)N1CCCC1 (stereo unspecified),inhibition,[7],7.29%
same,inhibition,[8],51.5% (active)
same,inhibition,[9],44.9% (active)
same,inhibition,[10],-16.8%
CCC(=O)N1CCN(c2ccc(NC(=O)c3ccc([N+](=O)[O-])o3)cc2Cl)CC1,inhibition,[7],13%
same,inhibition,[8],56.2% (active)
same,inhibition,[9],58.2% (active)
same,inhibition,[10],-21.9%
COc1ccc(CCNC(=O)CSc2nnc(CNC(=O)c3cccs3)o2)cc1OC,inhibition,[7],4.32%
same,inhibition,[8],56.7% (active)
same,inhibition,[9],50% (active)
same,inhibition,[10],1.47%
CCc1ccc2oc(C(=O)NCc3ccncc3)c(C)c2c1,inhibition,[7],-4.67%
same,inhibition,[8],53.2% (active)
same,inhibition,[9],61% (active)
same,inhibition,[10],6.18%
CCCc1cc(=O)oc2cc(OCC(=O)NCCc3ccc(S(N)(=O)=O)cc3)ccc12,inhibition,[7],9.29%
same,inhibition,[8],50.9% (active)
same,inhibition,[9],51.1% (active)
same,inhibition,[10],4.44%
CCOc1ccc(NC(=O)COC(=O)C2CCC(=O)N2)c([N+](=O)[O-])c1 (stereo unspecified),inhibition,[7],4.31%
same,inhibition,[8],50.5% (active)
same,inhibition,[9],43.6% (active)
same,inhibition,[10],-7.9%
O=C(CSc1ncccc1-c1nc2ccccc2[nH]1)Nc1ccc2c(c1)OCCO2,inhibition,[7],-8.79%
same,inhibition,[8],-2.1%
same,inhibition,[9],5.63%
same,inhibition,[10],-15.5%
Cc1cc2ncn(/N=C/c3ccc([N+](=O)[O-])o3)c2cc1C,inhibition,[7],17.6%
same,inhibition,[8],69.1% (active)
same,inhibition,[9],68.2% (active)
same,inhibition,[10],-19.6%
CCOC(=O)N1CCN(C(=O)C2CCN(c3ncnc4c3sc3cccc(F)c34)CC2)CC1,inhibition,[1],92% (active)
same,inhibition,[2],70.3%
same,inhibition,[5],-7.67%
same,inhibition,[6],27.1%
C=CCn1c(SCC(=O)Nc2ccccc2C)nc(O)cc1=O,inhibition,[7],9.34%
same,inhibition,[8],57.8% (active)
same,inhibition,[9],52.2% (active)
same,inhibition,[10],-13.2%
Cc1c(C(=O)N(Cc2ccc(F)cc2)C2CCS(=O)(=O)C2)oc2ccccc12 (stereo unspecified),inhibition,[7],36.8% (active)
same,inhibition,[8],8.94%
same,inhibition,[9],31.4%
same,inhibition,[10],-5.18%
O=C1CC(c2ccc3c(c2)OCCO3)Oc2ccc([N+](=O)[O-])cc21 (stereo unspecified),inhibition,[7],14.5%
same,inhibition,[8],-49.9%
same,inhibition,[9],-37%
same,inhibition,[10],-35.3%
OC1(c2ccc(OC(F)F)cc2)CSC(=Nc2cccnc2)N1C1CC1 (stereo unspecified),inhibition,[7],11.3%
same,inhibition,[8],43.3% (active)
same,inhibition,[9],48.8% (active)
same,inhibition,[10],40% (active)
Cc1ccc(NC(=O)CN2CCC(NC(=O)C3CCCCC3)CC2)c(Br)c1,inhibition,[7],11.8%
same,inhibition,[8],34%
same,inhibition,[9],44.9% (active)
same,inhibition,[10],7.56%
O=C(NCc1cccc(C(F)(F)F)c1)c1cc(-c2ccccc2)nn1CC1CC(c2cccnc2)=NO1 (stereo unspecified),inhibition,[7],13%
same,inhibition,[8],36.4%
same,inhibition,[9],32.1%
same,inhibition,[10],6.07%
CCCC(=O)N1CCN(c2ccc(NC(=O)c3ccc([N+](=O)[O-])o3)cc2)CC1,inhibition,[7],-1.48%
same,inhibition,[8],52.9% (active)
same,inhibition,[9],55.4% (active)
same,inhibition,[10],-18.4%
